Results published in PubChem BioAssay AID1159580 (chemical genetic matrix, 2015).
“And” between values parts separate entries of the source, which are not always exact repeats. Equal values may be shown once. The campaign covered roughly 5,500 compounds. About 2,000 (36%) were called active. Another 18% or so got no clear call; they are omitted. Cut-off read from the data, not from the text of the source: active = normalized growth mostly below about 0.91 (no sharp cut-off); inconclusive = no clear call, values can overlap the other calls; inactive = mostly above about 0.92. The list shows a part of the results. The source holds several records for some structures; these can differ, active in one and inactive in another.

Experiment: chemical genetic growth profiling, strain panel (AID 1159580);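 note: tested at 20 µM; growth read once vehicle control cultures reached saturation at 30 °C; 1 = growth at the plate median or of vehicle wells; lower values mean less growth of the strain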
Details: S. cerevisiae deletion strains, growth OD

Measured: normalized growth

Fc1ccc(C(c2ccc(F)cc2)N2CCN(C/C=C/c3ccccc3)CC2)cc1
inactive: locus YAL013W, strain DEP1, stronger effect = lower value 0.996 and 0.961 | locus YAL040C, strain CLN3, stronger effect = lower value 1.02 | locus YBR021W, strain FUR4, stronger effect = lower value 0.978 | locus YBR229C, strain ROT2, stronger effect = lower value 0.989 | locus YCL029C, strain bik1, stronger effect = lower value 0.945 | locus YCL061C, strain MRC1 (second series), stronger effect = lower value 0.96 | locus YDL035C, strain GPR1, stronger effect = lower value 0.976 | locus YDL074C, strain BRE1, stronger effect = lower value 0.904 | locus YDL101C, strain DUN1, stronger effect = lower value 0.973 | locus YDL134C, strain PPH21, stronger effect = lower value 0.993 | locus YDL185W, strain tfp1, stronger effect = lower value 0.966 | locus YDL192W, strain arf1, stronger effect = lower value 0.973 | locus YDR101C, strain arx1, stronger effect = lower value 0.967 | locus YDR137W, strain rgp1, stronger effect = lower value 1.01 | locus YDR162C, strain NBP2, stronger effect = lower value 0.966 | locus YDR195W, strain ref2 1.05 | locus YDR318W, strain mcm21, stronger effect = lower value 0.951 | locus YDR363W, strain ESC2, stronger effect = lower value 0.922 | locus YDR502C, strain sam2, stronger effect = lower value 0.988 | locus YEL061C, strain CIN8, stronger effect = lower value 0.991 | locus YER110C, stronger effect = lower value 0.974 | locus YER155C, strain BEM2, stronger effect = lower value 1.01 | locus YER167W, strain BCK2, stronger effect = lower value 1.01 | locus YGL078C, strain dbp3, stronger effect = lower value 0.994 | locus YGL086W, strain mad1, stronger effect = lower value 0.999 | locus YGL167C, strain pmr1, stronger effect = lower value 1.01 | locus YGL248W, strain PDE1, stronger effect = lower value 0.99 | locus YGR078C, strain PAC10, stronger effect = lower value 0.976 | locus YGR135W, strain pre9, stronger effect = lower value 0.942 | locus YGR252W, strain gcn5, stronger effect = lower value 1.07 | locus YHR030C, strain SLT2, stronger effect = lower value 0.994 and 0.988 | locus YHR079C, strain IRE1 (second series), stronger effect = lower value 0.972 | locus YHR079C, strain IRE1, stronger effect = lower value 0.991 | locus YHR094C, strain hxt1, stronger effect = lower value 0.977 | locus YHR129C, strain ARP1, stronger effect = lower value 0.992 | locus YHR200W, strain rpn10, stronger effect = lower value 0.973 | locus YIL066C, strain RNR3, stronger effect = lower value 0.965 | locus YIL125W, strain kgd1, stronger effect = lower value 0.986 | locus YIR030C, strain dcg1, stronger effect = lower value 0.98 | locus YJL095W, strain BCK1, stronger effect = lower value 0.918 and 0.981 | locus YJL134W, strain LCB3, stronger effect = lower value 0.983 | locus YJL168C, strain set2, stronger effect = lower value 0.977 | locus YJL187C, strain SWE1 (second series), stronger effect = lower value 0.946 | locus YJR043C, strain POL32, stronger effect = lower value 0.983 | locus YJR066W, strain TOR1, stronger effect = lower value 0.928
0.985 (inactive) and 0.925 (active): locus YDR150W, strain NUM1, stronger effect = lower value
0.919 (inactive) and 0.24 (active): locus YGR229C, strain SMI1, stronger effect = lower value
active: locus YAL021C, strain ccr4, stronger effect = lower value 0.625 | locus YAL026C, strain drs2, stronger effect = lower value 0.0836 | locus YAL030W, strain snc1, stronger effect = lower value 0.293 | locus YBL061C, strain skt5, stronger effect = lower value 0.214 | locus YBR009C, strain hhf1, stronger effect = lower value 0.263 | locus YBR023C, strain chs3, stronger effect = lower value 0.22 | locus YBR171W, strain sec66, stronger effect = lower value 0.662 | locus YBR231C, strain swc5, stronger effect = lower value 0.147 | locus YBR279W, strain paf1, stronger effect = lower value 0.488 | locus YCL011C, strain gbp2, stronger effect = lower value 0.221 | locus YCL016C, strain dcc1, stronger effect = lower value 0.234 | locus YCL069W, strain vba3, stronger effect = lower value 0.18 | locus YCR088W, strain abp1, stronger effect = lower value 0.374 | locus YDL005C, strain med2, stronger effect = lower value 0.263 | locus YDL040C, strain nat1, stronger effect = lower value 0.666 | locus YDR001C, strain nth1, stronger effect = lower value 0.442 | locus YDR069C, strain doa4, stronger effect = lower value 0.479 | locus YDR159W, strain sac3, stronger effect = lower value 0.15 | locus YDR297W, strain sur2, stronger effect = lower value 0.322 | locus YDR334W, strain swr1, stronger effect = lower value 0.208 | locus YDR335W, strain msn5, stronger effect = lower value 0.368 | locus YDR388W, stronger effect = lower value 0.88 | locus YDR392W, strain spt3, stronger effect = lower value 0.104 | locus YEL003W, strain gim4, stronger effect = lower value 0.326 | locus YEL037C, strain rad23, stronger effect = lower value 0.215 | locus YEL061C, strain CIN8 (second series), stronger effect = lower value 0.229 | locus YER015W, strain faa2, stronger effect = lower value 0.346 | locus YER016W, strain bim1, stronger effect = lower value 0.715 | locus YER111C, strain swi4, stronger effect = lower value 0.663 | locus YER155C, strain BEM2 (second series), stronger effect = lower value 0.736 | locus YFR010W, strain ubp6, stronger effect = lower value 0.297 | locus YGL173C, strain kem1, stronger effect = lower value 0.794 | locus YGL227W, strain vid30, stronger effect = lower value 0.243 | locus YGL240W, strain doc1, stronger effect = lower value 0.819 | locus YGL253W, strain hxk2, stronger effect = lower value 0.0972 | locus YHR013C, strain ard1, stronger effect = lower value 0.149 | locus YHR027C, strain rpn1, stronger effect = lower value 0.556 | locus YHR142W, strain chs7, stronger effect = lower value 0.127 | locus YIL073C, strain SPO22, stronger effect = lower value 1.52 [resistant] | locus YJL092W, strain hpr5, stronger effect = lower value 0.282 | locus YJL095W, strain BCK1 (second series), stronger effect = lower value 0.0776 | locus YJL115W, strain asf1, stronger effect = lower value 0.435 | locus YJL129C, strain trk1, stronger effect = lower value 0.215 | locus YJL154C, strain vps35, stronger effect = lower value 0.686 | locus YJL164C, strain tpk1, stronger effect = lower value 0.176 | locus YJL166W, strain qcr8, stronger effect = lower value 0.19 | locus YJL187C, strain SWE1, stronger effect = lower value 0.231
